Test [1] is described as follows: qHTS assay for small molecule agonists of the p53 signaling pathway (AID 651631; calls by dose curve; further: nearly all actives have a fitted effect of over 15% in size; further: potency means the concentration at half of the fitted maximal effect). Summed up: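 Quantitative high-throughput format: 4,000 p53RE-bla HCT-116 cells/well, 5 h pre-incubation, 16 h compound exposure at 37 °C, 2 h room-temperature substrate step, fluorescence intensity measured.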
A short description of test [2]: qHTS assay for small molecules that induce genotoxicity in human embryonic kidney cells expressing luciferase-tagged ATAD5 (AID 651632). Further: nearly all actives have a fitted effect of over 15% in size. Summed up:
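Cells were seeded at 2,000 per well, dosed with compound, and incubated 16 hr at 37C in 5% CO2. Luciferase activity was then quantified after a 30 min room-temperature incubation with Amplite.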

A short description of test [3]: qHTS assay for small molecule agonists of the p53 signaling pathway - cell viability (AID 651633; calls by dose curve;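 further: p53RE-bla HCT reporter cells with a stable beta-lactamase p53 reporter; nearly all actives have a fitted effect of over 30% in size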). Put shortly: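 p53RE-bla cells, seeded at 4,000 per well and rested 5 h at 37 C/5% CO2, received compounds in DMSO for 16 h at 37 C. CellTiter-Glo was then added, and luminescence was read after 30 min at room temperature to gauge cytotoxicity.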
(In qHTS, concentration-response curves come from the screen itself.)

A short description of test [4]: qHTS assay for small molecules that induce genotoxicity in human embryonic kidney cells expressing luciferase-tagged ATAD5 - cell viability (AID 651634; calls by dose curve; further: nearly all actives have a fitted effect of over 25% in size). Summed up:
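Cells (HEK293T, luciferase-tagged ATAD5) are seeded at 2,000 per well, dosed with compound or DMSO vehicle, and incubated 15.5 hr at 37C and 5% CO2. CellTiter-Fluor is added for 30 min before fluorescence is measured.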

Test [5] can be described thus: qHTS assay for small molecule disruptors of the mitochondrial membrane potential - cell viability (AID 720634; calls by dose curve;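 further: human HepG2 liver cancer cells; nearly all actives have a fitted effect of over 20% in size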). Summed up: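 Cytotoxicity was measured by ATP quantitation in HepG2 wells that had first been treated with compound for 1 hr and stained with m-MPI dye; CellTiter-Glo incubation was 30 min at room temperature.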
Test [6] is described as follows: qHTS assay for small molecule disruptors of the mitochondrial membrane potential (AID 720635). Summed up:
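HepG2 cells (2,000/well) attached overnight at 37C, then took compound for 1 hr at 37C, 5% CO2. Mito-MPS dye was added for 30 min; fluorescence was read at 490/535 nm (monomers) and 540/590 nm (aggregates).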

Test [7] can be described thus: qHTS assay to test for compound auto fluorescence at 590 nm (red) in HepG2 cells (AID 720674). Summed up:
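Intrinsic compound fluorescence in the red window (Ex/Em 540/590 nm) is measured in attached HepG2 cells exposed for 1 hr, DMSO vehicle as baseline, benchmarked to Rose Bengal sodium.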

Test [8] can be described thus: qHTS assay to test for compound auto fluorescence at 535 nm (green) in HepG2 cells (AID 720675).
Test [9] can be described thus: qHTS assay to test for compound auto fluorescence at 460 nm (blue) in HEK293 cells (AID 720678). Put shortly:
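HEK293 cells (2,000 per well, medium with 10% dialyzed FBS) attached for 4-5 hr at 37C, then received compound and stood overnight at 37C, 5% CO2. Blue fluorescence was read at Ex/Em 405/460 nm and expressed relative to triamterene.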

A short description of test [10]: qHTS assay to test for compound auto fluorescence at 590 nm (red) in HEK293 cells (AID 720679). Summed up:
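HEK293 cells (2,000/well, medium with 10% dialyzed FBS) attached for 4-5 hr at 37C, received 23 nL compound and were incubated overnight at 37C, 5% CO2. Red fluorescence was then read at 540/590nm Ex/Em, referenced to Rose Bengal sodium.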

A short description of test [11]: qHTS assay to test for compound auto fluorescence at 535 nm (green) in HEK293 cells (AID 720680).
A short description of test [12]: qHTS assay to test for compound auto fluorescence at 460 nm (blue) in HEK293 cell free culture (AID 720681). Summed up:
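Test compounds were pinned into cell-free culture medium (DMEM with 10% FBS) and fluorescence was read directly at Ex/Em 405/460 nm. Signals were expressed as fluorescence equivalents of triamterene, with DMSO vehicle as control.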

Test [13] is described as follows: qHTS assay to test for compound auto fluorescence at 590 nm (red) in HepG2 cell free culture (AID 720684). Summed up: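 Readout: intrinsic compound fluorescence at 590 nm emission after 540 nm excitation, scaled to Rose Bengal sodium. Matrix was cell-free MEM with 10% FBS; DMSO vehicle wells served as control.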
Test [14] in a line: qHTS assay to test for compound auto fluorescence at 535 nm (green) in HepG2 cell free culture (AID 720686).
The nature of test [15]: qHTS assay to test for compound auto fluorescence at 460 nm (blue) in HepG2 cells (AID 720687). Put shortly:
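Cells (2,000/well in MEM with 10% FBS) attached overnight at 37 C, then were exposed to compound or DMSO for 1 hr at 37 C, 5% CO2. Fluorescence read at Ex/Em 405/460 nm, expressed as triamterene-equivalent signal.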

Test [16] deals with Glucocorticoid receptor (Homo sapiens) (UniProt P04150). The test can be described thus: qHTS assay to identify small molecule agonists of the glucocorticoid receptor (GR) signaling pathway (AID 720691; active means well fitted activation curve with a large enough effect in the signal ratio in the repeat runs, not every such curve was filed as active; the % refers to the signal ratio). Particulars: GR-bla HeLa, beta-lactamase reporter ratio, 18 h; activation: at 62.4 µM (top of the series) unless noted. Summed up:
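Steps: seed GR-bla HeLa cells, incubate 4 h at 37 C/5% CO2; pin-transfer DMSO-dissolved compounds; incubate 18 h at 37 C; add LiveBLAzer B/G FRET substrate; after 2 h at room temperature, measure fluorescence.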

A short description of test [17]: qHTS assay to test for compound auto fluorescence at 535 nm (green) in HEK293 cell free culture (AID 720682). Put shortly:
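Measurement is a direct plate read of green fluorescence (485 nm in, 535 nm out) after compound addition to serum-supplemented DMEM lacking cells, with fluorescein used to express intensities.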

A short description of test [18]: qHTS assay to test for compound auto fluorescence at 590 nm (red) in HEK293 cell free culture (AID 720683). Put shortly:
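Tox21 10K library compounds were pinned into cell-free DMEM with 10% FBS and fluorescence was read at excitation 540 nm. Activity is expressed as Rose Bengal sodium equivalency.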

Test [19] can be described thus: qHTS assay to test for compound auto fluorescence at 460 nm (blue) in HepG2 cell free culture (AID 720685). Put shortly:
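Cell-free plates of MEM plus 10% FBS received 23 nL compound or DMSO vehicle; blue-channel (405/460 nm) intensity scored against triamterene as reference fluorophore.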

For test [20], the target named is Glucocorticoid receptor (Homo sapiens) (UniProt P04150). The test can be described thus: qHTS assay to identify small molecule antagonists of the glucocorticoid receptor (GR) signaling pathway (AID 720692; active means well fitted inhibition curve with a large enough effect in the signal ratio in the repeat runs, not every such curve was filed as active; the % refers to the signal ratio). Summed up: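 Antagonism was scored as loss of dexamethasone-driven (5 nM final) reporter signal in HeLa cells bearing a glucocorticoid response element–beta-lactamase construct, after 18 h compound exposure at 37 C and 2 h FRET substrate loading.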
Glucocorticoid receptor (Homo sapiens), sequence (P04150 whole entry, looked up): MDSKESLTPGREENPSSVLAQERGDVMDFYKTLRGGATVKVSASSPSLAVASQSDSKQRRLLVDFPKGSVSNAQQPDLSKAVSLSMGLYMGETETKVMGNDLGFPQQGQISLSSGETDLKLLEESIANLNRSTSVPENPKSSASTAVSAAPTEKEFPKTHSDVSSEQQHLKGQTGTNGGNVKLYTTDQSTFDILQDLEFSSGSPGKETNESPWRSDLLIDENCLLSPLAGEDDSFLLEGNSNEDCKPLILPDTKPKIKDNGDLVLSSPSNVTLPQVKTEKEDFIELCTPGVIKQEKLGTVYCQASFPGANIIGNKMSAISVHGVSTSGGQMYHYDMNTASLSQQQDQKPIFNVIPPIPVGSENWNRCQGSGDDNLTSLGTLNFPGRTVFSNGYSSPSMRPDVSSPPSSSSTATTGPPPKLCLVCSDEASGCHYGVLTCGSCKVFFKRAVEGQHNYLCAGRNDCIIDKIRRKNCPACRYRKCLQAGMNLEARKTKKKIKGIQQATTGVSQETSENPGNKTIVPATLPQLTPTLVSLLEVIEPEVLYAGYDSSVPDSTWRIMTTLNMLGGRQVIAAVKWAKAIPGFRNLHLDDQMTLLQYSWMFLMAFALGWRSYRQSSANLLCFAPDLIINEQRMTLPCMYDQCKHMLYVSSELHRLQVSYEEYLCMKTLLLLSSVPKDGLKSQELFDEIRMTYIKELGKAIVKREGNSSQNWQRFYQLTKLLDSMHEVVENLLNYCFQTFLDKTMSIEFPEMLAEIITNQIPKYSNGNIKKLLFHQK

Molecules are shown by their SMILES. Unmarked numbers belong to inactive results. Results filed as inconclusive are left out. Active and inactive are the calls of the source. Unless noted, the call rests on the fitted dose curve; in most records, active means well fitted curve in the direction sought with a large enough effect in the repeat runs; inconclusive means weak or mixed curves; inactive means no such curve, though single readings can be large; an effect the other way counts as inactive or inconclusive.
On the % scale 0 is the no-effect control and ±100 the full control effect.

For the molecule `CN1C[C@H]2c3ccccc3Oc3ccc(Cl)cc3[C@@H]2C1`, the Potency in test [1] was 29.8 µM (active). The Potency entry in [2], in test [3], in test [4], in [5], in test [6] and in [7] was “inactive” throughout. For the same molecule, the Potency entry in test [8], in test [10], in [13], in test [14] and in [16] was “inactive” in each case. Further, the result in [9], in test [11], in test [12] and in test [15] was inactive.

As for `CCN(CC)CCNC(=O)c1cc(Br)c(N)cc1OC`, the Potency result in test [1], in test [2], in [3], in test [4], in [5] and in test [6] was “inactive” each time. Also, the Potency entry in test [7], in test [8], in [10], in [18], in test [13] and in [14] was “inactive” in each case. Further, the outcome in [9], in [11], in test [12], in test [17] and in [15] was inactive.

Take `Nc1ccc(S(=O)(=O)Nc2ccccc2)cc1`: the Potency result in test [1], in [2], in test [3], in [4], in [5] and in test [6] was “inactive” each time. In addition, the Potency result in test [7], in test [8], in [10], in [18], in test [13] and in [14] was “inactive” each time. In test [16], the Potency entry was “inactive”. Also, the call in test [9], in [11], in test [12], in test [17], in test [19] and in test [15] was inactive.

In the case of `O=CC1CC=CCC1` (stereo unspecified), the Potency entry in test [1], in test [2], in test [4], in test [5], in [6] and in test [10] was “inactive” throughout. In addition, the Potency result in test [18], in test [13] and in test [14] was “inactive” throughout. Further, the molecule was classed as inactive in [9], in test [11], in test [12], in test [19] and in test [15].

Consider `O=C1OC(CN2CCOCC2)CN1/N=C/c1ccc([N+](=O)[O-])o1` (stereo unspecified), for which the Potency result in test [1], in test [2], in test [4], in test [5], in test [6] and in test [16] was “inactive” in each case. The Potency result in test [20] was “inactive”. In test [7], the fluorescence, relative to Rose Bengal is -0.0946% [at 18.6 µM]. Further, the figures for the fluorescence, % of fluorescein control in test [8] and in [14] were -0.0437% [at 18.6 µM] and -0.14% [at 18.6 µM], respectively. Further, the fluorescence, % of triamterene in test [9] is -0.0248% [at 18.6 µM]. Moreover, the fluorescence, % of fluorescent control is 0.088% [at 18.6 µM] in test [10], 0.0972% [at 18.6 µM] in test [18], -0.135% [at 18.6 µM] in [19] and -0.0405% [at 18.6 µM] in [15]. Also, the fluorescence, % of fluorescein in test [11] was -0.416% [at 18.6 µM]. Besides, the activity change in test [17] is -0.0395% [at 18.6 µM]. Moreover, in [13], the fluorescence, % of Rose Bengal was 0.113% [at 18.6 µM].

With `O=C(O)c1ccccc1Cl`, the Potency entry in test [1], in test [2], in test [4], in test [5], in test [7] and in test [8] was “inactive” throughout. Also, the Potency entry in test [18], in test [13] and in test [14] was “inactive” each time. For the same molecule, the outcome in [9], in test [11], in test [12], in test [17], in [19] and in [15] was inactive.

As for `O=C(NCCO[N+](=O)[O-])c1cccnc1`, the Potency entry in test [1], in [2], in test [4], in [5], in test [6] and in [7] was “inactive” each time. Besides, the Potency result in test [8], in [10], in [18], in test [13], in [14] and in test [16] was “inactive” each time. The molecule was called inactive in [9], in [11], in [12], in [19] and in [15].

For the origin of these results see PubChem BioAssay (Tox21).
